# Values joined by “and” are separate entries in the source; they are usually repeats but may differ in a detail not shown here. Identical values can stand only once. Results filed as inconclusive are left out. Unmarked numbers belong to inactive results. Active and inactive are the calls of the source. Calls come from the whole dose curve; as a rule, active = well fitted curve in the direction sought with a large enough effect; inconclusive = small, poorly fitted or top-dose-only effect, or another doubt; inactive = no such curve, though single readings can be large; an effect the other way counts as inactive or inconclusive.
# How the values were obtained:
# [1] = Viability qHTS for spleen associated tyrosine kinase inhibitor (SYKi) naive MV4-11 cells (AID 1963823); note: nearly all actives have a fitted effect of over 40% in size
# Procedure, shortened: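 Cells: MV4-11, SYK inhibitor naive, 500 per well. Treatment: library compounds, 72 hr, 37 C, 5% CO2. Read-out: CellTiter-Glo luminescence after 10 min RT.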
# [2] = Viability qHTS for spleen associated tyrosine kinase inhibitor (SYKi) drug resistant MV4-11 cells (AID 1963824); note: nearly all actives have a fitted effect of over 35% in size
# Procedure, shortened: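 SYK inhibitor-resistant MV4-11 AML cells, 500 per well, added to predispensed compounds and incubated 72 hr at 37 C, 5% CO2. Viability measured by CellTiter-Glo luminescence after 10 min at room temperature.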
# [3] = Quantitative highthroughput screen to assess conditional lethalithy of P12 Ichikawa cells grown in RPMI1640 with dialyzed fetal bovine serum (RPMI+ds) (AID 1963880); details: Potency: P12-Ichikawa viability; note: nearly all actives have a fitted effect of over 35% in size
# Procedure, shortened: (§1)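 Each medium arm—HPLM with 10% dialyzed FBS, or RPMI1640 with 5 mM glucose and 10% untreated or dialyzed FBS—was screened against an 11-point, 3-fold compound titration for 48 h at 37 °C, with CellTiter-Glo luminescence as endpoint.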
# [4] = Quantitative highthroughput screen to assess conditional lethalithy of SEM cells grown in Human Plasma-Like Medium with dialyzed fetal bovine serum (HPLM+ds) (AID 1963882); note: nearly all actives have a fitted effect of over 35% in size
# Procedure, shortened: as §1
# [5] = Quantitative highthroughput screen to assess conditional lethalithy of SEM cells grown in RPMI1640 with unreated serum (RPMI+s) (AID 1963883); note: nearly all actives have a fitted effect of over 35% in size
# Procedure, shortened: as §1
# [6] = Quantitative highthroughput screen to assess conditional lethalithy of SEM cells grown in RPMI1640 with dialyzed fetal bovine serum (RPMI+ds) (AID 1963884); note: nearly all actives have a fitted effect of over 35% in size
# Procedure, shortened: as §1
# [7] = Cellular viability qHTS for adrenocortical cancer (ACC) cell line SW-13 (AID 1963989); details: SW-13 ACC cells viability, CellTiter-Glo, 48 h; activity (max response): stronger effect = lower value; note: nearly all actives have a fitted effect of over 65% in size;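 for activity (max response): cells grown in serum-free medium with ITS supplement; % is set by controls: 0 for no effect and ±100 for the full control effect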
# Procedure, shortened: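 Viability was read as CellTiter-Glo luminescence after 48 h compound treatment (up to 46 uM final) of SW-13 cells grown serum-free; titration curves were fit with a four-parameter logistic model to give IC50 and efficacy.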
# [8] = Cellular viability qHTS for adrenocortical cancer (ACC) cell line NCI-H295R (AID 1963990); note: nearly all actives have a fitted effect of over 60% in size
# Procedure, shortened: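 CellTiter-Glo ATP luminescence, read 48 h after compound addition, measured viability of NCI-H295R adrenocortical cells grown serum-free with ITS. Final concentrations spanned up to 46 uM. Data normalized to DMSO and doxorubicin, fitted for IC50 and maximal response.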
# Potency is the fitted concentration of half-maximal effect.
smiles,measurement,setting,value
Nc1ncnc2c1c(-c1cnc3[nH]ccc3c1)nn2C1CCCC1,Potency,[1],920 nM (active) and 590 nM (active)
same,Potency,[2],1.16 µM (active) and 1.18 µM (active)
same,Potency,[3],1.48 µM (active)
same,Potency,[4],5.26 µM (active)
same,Potency,[5],3.72 µM (active)
same,Potency,[6],5.9 µM (active)
same,Potency,[7],5.01 µM (active)
same,Potency,[8],2.82 µM (active)
CN(C)c1ccc2cc(C(=O)N[C@@H](CCCN=C(N)CCl)C(=O)NCc3ccccc3)ccc2c1,Potency,[1],5.25 µM (active)
same,Potency,[2],4.68 µM (active)
same,Potency,[5],26.4 µM (active)
same,Potency,[6],26.4 µM (active)
same,activity (max response),[7],-6.76%
same,Potency,[8],inactive
COc1cc2ncnc(Nc3cccc(Cl)c3)c2cc1OC,Potency,[1],4.61 µM (active) and 5.17 µM (active)
same,Potency,[2],4.17 µM (active) and 6.51 µM (active)
same,Potency,[4],0.332 µM (active)
same,Potency,[5],0.166 µM (active)
same,Potency,[6],0.372 µM (active)
same,Potency,[7],5.62 µM (active)
Cc1ccc(C(N)=O)cc1Nc1nccc(-c2cn(C(C)C)c3cnccc23)n1,Potency,[1],0.0231 µM (active)
same,Potency,[2],0.0517 µM (active)
same,Potency,[4],3.32 µM (active)
same,Potency,[5],3.72 µM (active)
same,Potency,[6],2.09 µM (active)
same,Potency,[7],8.91 µM (active)
same,Potency,[8],12.6 µM (active)
O=C1NC(=O)/C(=C/c2cccc(C(F)(F)F)c2)S1,Potency,[1],inactive
same,Potency,[2],inactive
same,Potency,[7],25.1 µM (active)
CCC(C(=O)OCCOCCN(CC)CC)c1ccccc1 (centres undefined),Potency,[1],inactive
same,Potency,[2],inactive
same,activity (max response),[7],-6.83%
CC1=C(C(=O)O)N2C(=O)[C@@H](NC(=O)[C@H](N)c3ccccc3)[C@H]2SC1,Potency,[1],inactive
same,Potency,[2],inactive
same,activity (max response),[7],10%
Cc1cc(C(=O)Nc2cc(Nc3ccc4c(/C=C/c5ccccn5)n[nH]c4c3)ccc2F)n(C)n1,Potency,[1],9.2 µM (active) and 5.25 µM (active)
same,Potency,[2],9.2 µM (active) and 5.25 µM (active)
same,Potency,[7],22.4 µM (active)
C=CC(=O)N1CCC(CNc2ncnc(N)c2-c2ccc(Oc3ccccc3)cc2)CC1,Potency,[1],5.9 µM (active)
same,Potency,[2],8.33 µM (active)
same,activity (max response),[7],-22.9%
Cc1c(NC(C)C)c(=O)n(-c2ccccc2)n1C,Potency,[1],inactive
same,Potency,[2],inactive
same,activity (max response),[7],8.03%
Cn1c(=O)c(F)c(Nc2ccc(I)cc2F)c2c(=O)n(C[C@@H](O)CO)cnc21,Potency,[1],0.0332 µM (active)
same,Potency,[2],0.0235 µM (active)
same,Potency,[6],2.09 µM (active)
CO[C@H]1/C=C\C=C(\C)C(=O)NC2=CC(=O)C(NCCN(C)C)=C(C[C@@H](C)C[C@H](OC)[C@H](O)[C@@H](C)/C=C(/C)[C@@H]1OC(N)=O)C2=O,Potency,[1],0.0332 µM (active)
same,Potency,[2],0.0833 µM (active)
same,Potency,[7],0.282 µM (active)
Cc1ncc(NC(=O)c2cccc(C(F)(F)F)c2)cc1-c1cnc(OC2CCOCC2)c(N2CCOCC2)c1,Potency,[1],6.61 µM (active)
same,Potency,[2],5.9 µM (active)
same,Potency,[7],22.4 µM (active)
O=C(O)CN(CCOCCOCCN(CC(=O)O)CC(=O)O)CC(=O)O,viability (% of control),[1],65.2% [at 0.588 µM]
same,"viability, % of control",[2],96.9% [at 0.588 µM]
same,activity (max response),[7],-1%
CC1=C(CC(=O)O)c2cc(F)ccc2/C1=C\c1ccc(S(C)=O)cc1 (centres undefined),Potency,[1],inactive
same,Potency,[2],inactive
same,activity (max response),[7],1.22%
CCCOc1ccn2c(C(C)=O)cc(-c3ccccc3S(C)(=O)=O)c2c1,Potency,[1],20.9 µM (active)
same,Potency,[2],14.8 µM (active)
same,activity (max response),[7],0.517%
CC(/C=C/C(=O)NO)=C\[C@@H](C)C(=O)c1ccc(N(C)C)cc1,Potency,[1],326 nM (active) and 296 nM (active)
same,Potency,[2],259 nM (active) and 332 nM (active)
same,Potency,[7],6.31 µM (active)
O=C(/C=C/c1cccnc1)NCCCCC1CCN(C(=O)c2ccccc2)CC1,Potency,[1],0.0053 µM (active)
same,Potency,[2],0.0053 µM (active)
same,Potency,[7],0.0126 µM (active)
CC(=NNC(=O)c1cccc(S(=O)(=O)N2CCOCC2)c1)c1cc(Cl)ccc1O,Potency,[1],0.742 µM (active)
same,Potency,[2],0.742 µM (active)
same,Potency,[7],3.55 µM (active)
CC1(C)OCCn2c1nc1c(N3CCOCC3)nc(-c3cnc(N)nc3)nc12,Potency,[1],1.32 µM (active)
same,Potency,[2],2.95 µM (active)
same,activity (max response),[7],-17.2%
CN1CCCN=C1/C=C/c1cccs1,Potency,[1],inactive
same,Potency,[2],inactive
same,activity (max response),[7],0.0735% and 9.48%
NS(=O)(=O)c1cc2c(cc1Cl)NC(CSCc1ccccc1)=NS2(=O)=O,Potency,[1],inactive
same,Potency,[2],inactive
same,activity (max response),[7],-2.17%
CCn1nc(C2CCN(C(=O)CCO)CC2)nc1-c1cnc(N)c(-c2nnc(C(C)(C)C)o2)n1,Potency,[1],5.25 µM (active)
same,Potency,[2],5.25 µM (active)
same,activity (max response),[7],-18.1%
